# Measured values: ChEMBL document CHEMBL3988442, “University of Dundee, Small-Polar-MMV Screening Library” (2021)
# The whole screen tested about 48,000 compounds, of which about 13,000 (27%) showed an effect of 50% or more. This is one part of the list.
# System: Wolbachia pipientis
# Test: Anti-Wolbachia Cell-Based Screen
# Assay type: functional
# Set-up: scale not given: in the data most compounds retested in dose-response had high values
# Conditions: 5 µM
row,SMILES,Percent Effect [%]
1,COc1ccc(OC)c(C(O)CNC(=O)Nc2ccc(F)cc2F)c1 (configuration not stated),81.01
2,Cc1[nH]ncc1CCCNC(=O)Nc1ccc(C#N)cc1,-18.53
3,COc1c(CNCc2cccc(CN(C)C)c2)c(C)nn1C.Cl,-1.675
4,CCOCCCNC(=O)c1cc(C(C)C)nc(N2CCCCCC2)n1,4.863
5,CN(C)c1ccc(C(=O)N2CCCC2c2cnn(C)c2)cn1 (configuration not stated),96.67
6,Cc1ccc2c(c1)C1(CCNCC1)CC2OCC1CC1 (configuration not stated),7.08
7,O=C(O)c1cnc2c(cnn2C2CCCC2)c1,-9.214
8,O=C(c1ccc(-n2cc(Br)cn2)cc1)N1CCN(c2cnccn2)CC1,12.88
9,Cc1nn(C)c(C)c1C(=O)NC(C)CC(=O)c1cccs1 (configuration not stated),89.66
10,CCCOCC1CCN(C(=O)Cn2cccc(OC)c2=O)C1 (configuration not stated),-15.28
11,CC(C)N1CCOCC2(CN(Cc3cccs3)CCO2)C1.O=C(O)C(F)(F)F.O=C(O)C(F)(F)F (configuration not stated),7.639
12,CN(C)C(=O)C1(CCCc2ccccn2)CCN1Cc1nccn1C (configuration not stated),105.4
13,CN(C)C(=O)CN1CCCN(CC2CCOc3ccccc3C2)CC1 (configuration not stated),-6.111
14,CCOCCCC(=O)Nc1cc(C(N)=O)ccc1N1CCCCC1,2.668
15,COc1ccc(-c2n[nH]c(C)c2CC(=O)NCC2CCOCC2)cc1,94.98
16,CNC(=O)C(NC(=O)CCc1cccc(OC2CCCC2)c1)C(C)C (configuration not stated),-3.816
17,COc1cc(N2CCC3(C2)CN(c2cccnc2)C(=O)CN3C)ncn1 (configuration not stated),-13.12
18,COc1ccccc1-c1cc(C(F)(F)F)c2c(C)nn(CC(=O)O)c2n1,-3.37
19,COc1coc(CN2CCCC(CCc3ccccc3F)C2)cc1=O (configuration not stated),19.37
20,CC(C)CCC1=NC2(CCN(C(=O)CN3CCCC3=O)CC2)C(=O)N1,0.2617
21,Cc1nc(N2C[C@@H](CN3CCCN(C)CC3)[C@@H](CO)C2)c2sccc2n1,6.466
22,CN(Cc1ccccc1)c1ncccc1CNC(=O)c1ccnn1C,-0.05459
23,CN(C)C(=O)CN1CCC2(CC1)COC2,-28.68

row,SMILES,Percent Effect [%]
1,CSCCC(=O)N1CCN(CC(C)O)CC1 (configuration not stated),-18.5
2,Cc1cc(C)n(CC(=O)N2CCCCC2CCN2CCCC2=O)c(=O)n1 (configuration not stated),117.3
3,CS(=O)(=O)CC(=O)N(CCN1CCOCC1)Cc1ccco1,-25.1
4,COc1cc(-c2cccc3c2OC(CN)C3)cc(OC)c1OC (configuration not stated),1.955
5,c1csc(-c2noc(COCC3CCCO3)n2)c1 (configuration not stated),0.9659
6,CC(C)c1nc(CN2CCCCC2)cs1,-7.213
7,CN1CC[C@]2(CN(S(C)(=O)=O)C[C@H]2c2ccccc2)C1=O,102.2
8,COCC(C)N(Cc1ccccc1OC)C(=O)c1cc(C)[nH]c(=O)c1 (configuration not stated),-10.95
9,CN1CCc2onc(CNc3ncccn3)c2C1.O=C(O)C(F)(F)F.O=C(O)C(F)(F)F,-12.85
10,NCc1cn(-c2ccccc2C(=O)NCc2ccccc2)cn1,2.452
11,O=C(N1CCOCC1)N1C(CN2CCOCC2)[C@]2(O)CC[C@H]1CC2 (some centres not stated),118.3
12,COCc1ccc(C(=O)N2CCN(CC3CC3)[C@@H]3CS(=O)(=O)C[C@@H]32)o1,-14.33
13,C[C@@H]1CN(Cc2ccccn2)C[C@]12CCN(Cc1cccnc1)C2=O.O=C(O)C(F)(F)F.O=C(O)C(F)(F)F.O=C(O)C(F)(F)F,86.67
14,COc1ccc(CN2CCOC3(CCCN(c4nnc(C)o4)C3)C2)cc1.O=C(O)C(F)(F)F (configuration not stated),-9.107
15,CN1C(=O)C(C)(C)COc2ccc(NS(=O)(=O)Cc3ccccc3)cc21,99.35
16,Cc1nn(C)c2cnn(CC(=O)NCCc3ccccc3)c12,-4.573
17,Cc1cc(C)c(C(=O)N[C@H](C(N)=O)c2ccccc2)c(=O)[nH]1,4.18
18,CCOc1ccnc(NCCc2nc(C)cc(=O)[nH]2)n1,25.33
19,Cc1cc(C)n(CCN2CCOC(CNc3cccnn3)C2)n1 (configuration not stated),103.1
20,CCOCc1nc2c(c(NC(CC)c3cccnc3)n1)CCNCC2 (configuration not stated),11.04
21,O=C(Nc1cccc(F)c1)C1CCN(Cc2noc(C3CC3)n2)CC1,-5.725
22,CC(Cn1cncn1)NC(=O)NCC(C)(C)c1ccc(F)cc1 (configuration not stated),10.62
23,CC(C)Cc1noc(COc2ccc(N(C)C(N)=O)cc2)n1,-17.39

row,SMILES,Percent Effect [%]
1,Cc1nnc(CN(Cc2ccc3c(c2)OCO3)C2CCCCC2)o1,129.8
2,N#Cc1cn(C2CC2)c(=O)n(Cc2ncc(-c3cccs3)o2)c1=O,18.42
3,COc1c(CNCc2ccc(C(=O)N3CCCC3)cc2)c(C)nn1C.Cl,173.2
4,O=C(COCC1CC1)N1CCCC1c1nc(-c2ccccc2F)c[nH]1 (configuration not stated),4.201
5,c1coc(-c2nc(CNC3CCC4(CCNCC4)CC3)no2)c1,99.09
6,O=C(NCc1nc(NC2CCCC2)c2cc(Cl)ccc2n1)c1cscn1,4.35
7,N#Cc1ncn(CCS(=O)(=O)c2ccc(Br)cc2)n1,14.03
8,Cc1cc(C)n(CC2CCCCN2C(=O)c2ccc3nncn3c2)n1 (configuration not stated),3.82
9,CC(C)SCC(=O)NCc1cc2n(n1)CCCN(C1CCCCC1)C2,96.57
10,Cc1nc(CNC(=O)Nc2ccc3c(ccn3CCN(C)C)c2)no1,-28.14
11,O=C(NCc1ccncc1)N1CCSCC1c1ccc(Cl)cc1 (configuration not stated),-11.62
12,CS(=O)(=O)N(Cc1ccon1)c1ccc2c(c1)OCO2,-10.09
13,O=C1N(Cc2ccc(F)c(F)c2)CCCC12CCN(C1CCCC1)C2 (configuration not stated),7.69
14,CC(C)(C)OC(=O)Cn1cccc(S(=O)(=O)N2CCCCCC2)c1=O,-1.938
15,CC1CCN(CC(=O)NC2CCN(C(C)c3ccccc3)CC2)CC1.Cl (configuration not stated),112.7
16,CCOc1cc(NC(=O)N2CCC(c3nnc[nH]3)CC2)ccc1C,11.09
17,CCc1nc(C2CCCN(C(=O)c3ccncc3)C2)no1 (configuration not stated),123.6
18,CCn1ccnc1CN1CCOC(CNc2cccnn2)C1 (configuration not stated),10.18
19,CN(Cc1ccsc1)C(=O)CN1CCCC1Cn1cccn1 (configuration not stated),-10.05
20,CC(O)(CNC(=O)c1cccnc1-n1cccn1)c1ccco1 (configuration not stated),109
21,CC(C)Cc1ncc(CNc2cnccc2CO)s1,2.618
